Reference: PubChem BioAssay (NCATS)
Records with an inconclusive call do not appear. Calls of active or inactive are those of the source. The call rests on the fitted dose curve; in most records, active means well fitted curve in the direction sought with a large enough effect; inconclusive means small, poorly fitted or top-dose-only effect, or another doubt; inactive means no such curve, though single readings can be large; an effect the other way counts as inactive or inconclusive.

Experiments:
[1] = Cellular Toxicity (caspase-3) Hek293 (AID 664);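 further: cells exposed to compound for 16 h at 37 °C before readout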
Outline: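 HEK293 cells in complete medium treated 16 h at 37 °C, then Caspase-Glo 3/7 luminescence read after 20 min at room temperature. Normalized to DMSO and 100 uM tamoxifen; AC50 from Hill fit of concentration-response.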

[2] = Cellular Toxicity (caspase-3) N2a (AID 665);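 further: compound exposure lasted 16 h at 37 °C before readout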
Outline: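 Mouse N2a neuroblastoma cells, 1500 per well, treated 16 h at 37 °C in complete medium; caspase-3/7 activity by Caspase-Glo luminescence after 1 h. Normalized to DMSO and 10 uM staurosporine; AC50 from Hill fits.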

[3] = Cellular Toxicity (caspase-3) NIH 3T3 (AID 666);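 further: caspase signal read after 16 h compound exposure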
Outline: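 Mouse NIH 3T3 fibroblasts (1000/well) treated 16 h at 37 C; caspase-3/7 activity measured by Caspase-Glo 3/7 luminescence after 20 min. Normalized to DMSO and 100 uM tamoxifen; AC50 from Hill fits.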

[4] = Cellular Toxicity (caspase-3) Renal Proximal Tubule (AID 667);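 further: cells exposed to compound for 16 hours at 37 °C before detection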
Outline: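 Caspase 3/7 activation measured by luminescent aminoluciferin release in primary rat proximal tubule cells after 16 hr compound exposure at 37 °C. AC50 from Hill-fitted concentration-response, scaled between DMSO and 10 uM staurosporine.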

[5] = molecular target: Cytochrome P450 3A4 (Homo sapiens) (UniProt P08684); assay: qHTS Assay for Inhibitors and Substrates of Cytochrome P450 3A4 (AID 884); further: series mostly up to about 57 µM; nearly all actives have a fitted effect of over 50% in size
Outline: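 20 nM human CYP3A4 with 25 uM Luciferin-PPXE (at KM) in 200 mM KPO4, preincubated 10 min with compound; NADPH regeneration started a 60 min RT reaction. Luciferin detected by luminescence, normalized to 57 uM ketoconazole as full inhibition.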

[6] = MultiTox-Fluor Cytotoxicity Assay - LYMP1-001 - Dead Cells (AID 946);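 further: cells exposed to compound for 16 h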
Outline: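 Seed 2500 LYMP1-001 cells/well, incubate 5 hr at 37 C; add compound, 16 hr at 37 C; add MultiTox-Fluor reagent, 60 min RT; read dead-cell fluorescence Ex/Em=485/520. Normalize to DMSO and 15 uM tetraoctylammonium bromide.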

[7] = MultiTox-Fluor Cytotoxicity Assay - LYMP1-001 - Live Cells (AID 947)
[8] = Cell Viability - LYMP1-002 - Assay at 16 hr (AID 948)
Outline: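 ATP luminescence (CellTiter-Glo) was measured after 16 hr compound exposure at 37 C of 2500 lymphoblastoid LYMP1-002 cells per well. Concentration-response curves were fitted with the Hill equation to give AC50.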

[9] = MultiTox-Fluor Cytotoxicity Assay - LYMP1-002 - Live Cells (AID 955);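 further: cells exposed to compound for 16 hours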
Outline: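 Human lymphoblastoid LYMP1-002 cells, 2500/well, treated 16 h at 37 C in complete medium. Live-cell protease activity via GF-AFC fluorescence (Ex/Em 405/510) after 60 min reagent incubation; AC50 from Hill fits.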

[10] = MultiTox-Fluor Cytotoxicity Assay - LYMP1-003 - Dead Cells (AID 961);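 further: cells exposed to compound for 16 h at 37 °C; nearly all actives have a fitted effect of over 70% in size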
Outline: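 LYMP1-003 lymphoblastoid, 2500 cells/well, 5 hr settle then 16 hr cpd at 37 C; MultiTox-Fluor reagent 60 min RT; Ex/Em 485/520 dead-cell signal; norm. DMSO = 0%, 15 uM tetraoctylammonium bromide = 100%; Hill AC50.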

[11] = MultiTox-Fluor Cytotoxicity Assay - LYMP1-003 - Live Cells (AID 962);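 further: cells exposed to compound for 16 hours at 37 °C; cytotoxic hits lower the live-cell protease signal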
Outline: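 LYMP1-003 lymphoblastoid cells, 2500/well in complete medium, treated 16 h at 37 C; live-cell protease cleavage of GF-AFC read by fluorescence (Ex/Em 405/510) after 60 min reagent; AC50 from Hill fits of concentration-response.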

[12] = Cell Viability - LYMP1-003 - Assay at 24 hr (AID 963)
Outline: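 Human lymphoblastoid LYMP1-003 cells, 2500/well, treated 24 h at 37 C in complete medium. Viability read as intracellular ATP by CellTiter-Glo luminescence after 30 min at room temperature; AC50 from Hill-equation fits of qHTS concentration-response.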

[13] = Cell Viability - LYMP1-003 - Assay at 40 hr (AID 964); further: series mostly up to about 92 µM; nearly all actives have a fitted effect of over 60% in size
Outline: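 LYMP1-003 human lymphoblastoid cells, 2500/well, preincubated 5 h at 37 C, then treated with compound for 40 h at 37 C. Intracellular ATP read by CellTiter-Glo luminescence after 30 min at room temperature; AC50 from Hill-equation fits.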

[14] = Cell Viability - LYMP2-003 (AID 965);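 further: cells exposed to compounds for 24 h before reading; nearly all actives have a fitted effect of over 50% in size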
Outline: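 CellTiter-Glo luminescence quantified ATP loss after 24 h compound treatment of LYMP2-003 lymphoblastoid cells at 37 C. Titration series were fitted with the standard Hill equation to give AC50.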

[15] = Cell Viability - LYMP2-005 (AID 967); further: series mostly up to about 92 µM
Outline: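 LYMP2-005 human lymphoblastoid cells (2500/well) were treated with compounds for 24 h at 37 C. Intracellular ATP was then measured by CellTiter-Glo luminescence after 30 min at room temperature. AC50 values came from Hill-equation fits of qHTS concentration-response data.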

[16] = Cell Viability - LYMP2-009 (AID 968); further: series mostly up to about 92 µM; nearly all actives have a fitted effect of over 55% in size
[17] = Cell Viability - LYMP2-011 (AID 969); further: nearly all actives have a fitted effect of over 60% in size
Outline: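 2500 cells/well in complete medium, compound-treated 24 h at 37 C. Viability read as intracellular ATP by CellTiter-Glo luminescence after 30 min at room temperature. AC50 from Hill fits of qHTS concentration-response data.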

[18] = Cell Viability - LYMP2-013 (AID 970); further: series mostly up to about 92 µM; nearly all actives have a fitted effect of over 55% in size
Outline: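 Human lymphoblastoid LYMP2-013 cells, 2500/well, treated 24 h at 37 C in complete medium; viability as intracellular ATP by CellTiter-Glo luminescence after 30 min. AC50 from Hill fits of qHTS concentration-response.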

[19] = Cell Viability - LYMP2-015 (AID 971); further: nearly all actives have a fitted effect of over 55% in size
Outline: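 LYMP2-015 human lymphoblastoid cells (2500/well) in complete medium, compound-treated 24 h at 37 C; viability read as cellular ATP by CellTiter-Glo luminescence after 30 min at room temperature. AC50 from Hill-equation fits of qHTS concentration-response data.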

[20] = Cell Viability - LYMP2-017 (AID 972); further: series mostly up to about 92 µM; nearly all actives have a fitted effect of over 55% in size
Outline: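 LYMP2-017 human lymphoblastoid cells (2500/well) settled 5 hr at 37 C, then exposed to compound 24 hr at 37 C in complete medium. Viability taken as intracellular ATP by CellTiter-Glo luminescence after 30 min at RT; AC50 from Hill fits.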

[21] = Cell Viability - LYMP2-019 (AID 973); further: nearly all actives have a fitted effect of over 55% in size
Outline: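 Human lymphoblastoid LYMP2-019 cells (2500/well) preincubated 5 h at 37 C, then treated 24 h at 37 C in complete medium. Viability by CellTiter-Glo ATP luminescence after 30 min at room temperature; AC50 from Hill fits.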

[22] = Cell Viability - LYMP2-021 (AID 974)
Outline: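 Human lymphoblastoid LYMP2-021 cells, 2500/well in complete medium, treated 24 hours at 37 C. Intracellular ATP by CellTiter-Glo luminescence (30 min, RT); AC50 from Hill fits of concentration-response.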

Measured: Potency

Chain of Cytochrome P450 3A4 (Homo sapiens) (P08684 whole entry, looked up): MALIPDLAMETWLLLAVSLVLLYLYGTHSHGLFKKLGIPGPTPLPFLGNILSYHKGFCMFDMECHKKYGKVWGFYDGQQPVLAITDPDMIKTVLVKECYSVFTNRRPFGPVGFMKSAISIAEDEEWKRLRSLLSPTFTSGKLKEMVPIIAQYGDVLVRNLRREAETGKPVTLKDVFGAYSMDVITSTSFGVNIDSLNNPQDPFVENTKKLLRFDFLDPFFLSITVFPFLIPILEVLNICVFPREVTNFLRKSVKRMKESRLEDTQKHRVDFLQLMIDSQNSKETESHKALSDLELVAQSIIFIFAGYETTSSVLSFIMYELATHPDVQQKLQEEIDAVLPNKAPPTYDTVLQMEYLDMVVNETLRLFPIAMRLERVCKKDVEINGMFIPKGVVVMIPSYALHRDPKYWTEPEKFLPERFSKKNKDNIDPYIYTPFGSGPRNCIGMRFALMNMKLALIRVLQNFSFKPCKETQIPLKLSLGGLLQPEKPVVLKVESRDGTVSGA

CC12CCC(CC1=O)C2(C)C (configuration not stated)
inactive: all assays above
